Bioassay records from PubChem.
SW480 rerep: inducers of DNA re-replication in SW480 colon cancer cells; Potency, µM (highest dose often 46.1 µM), without a hit: at the top dose re-replication activation, usual class: activators; SW480 DNA re-replication, Hoechst DNA content imaging, 48 h; hit rate 1.8% among 340,000; further: % of control where 0% means no effect; nearly all actives have a fitted effect of over 55% in size
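Image-based read-out: total Hoechst fluorescence of nuclei (405 nm excitation, 500-530 nm emission), with hits raising the fraction of high-intensity nuclei. SW480 colon cells incubated 48 hr with compounds at 37 C.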
ELG1 DNA repair: blocks ELG1-dependent DNA repair in HEK293T cells. HEK293T ELG1-luciferase reporter, luminescence, 16 h; DNA damage induced by 5-fluorouridine. Potency, µM (top dose mostly 46.1 µM), inactives show top-dose activity change, negative = inhibition, most hits filed as inhibitors. hit rate 2.3% among 330,000. AID 504467; further: on the % scale 0 is the no-effect control and ±100 the full control effect; nearly all actives have a fitted effect of over 55% in size
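Reporter activity after DNA damage by 5-fluorouridine is monitored. Compound-treated cells incubate 16 hr at 37 °C, then ONE-Glo is added for 30 min before luminescence reading.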
KB-V1 cytotox: KB-V1 MDR subline cytotoxicity. Potency, µM (titrated, usually from 46.1 µM), actives largely listed as cytotoxic. AID 1347076. hit rate 3.4% among 400,000. KB-V1 MDR cells viability, CellTiter-Glo, 72 h; further: on the % scale 0 is the no-effect control and ±100 the full control effect; nearly all actives have a fitted effect of over 60% in size
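KB-V1 MDR subline cells in DMEM (phenol-red free, 10% FBS) exposed to compounds in qHTS concentration series for 72 h at 37 degrees C. Viability read by CellTiter-Glo luminescence; concentration-effect curves fitted after normalization and correction.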
KB-3-1 cytotox: kills parental KB-3-1 adenocarcinoma cells. KB-3-1 viability, CellTiter-Glo ATP luminescence, 72 h. Potency, µM (doses to about 46.1 µM), actives largely listed as cytotoxic. hit rate 1.4% among 400,000. AID 1347075; further: on the % scale 0 is the no-effect control and ±100 the full control effect; nearly all actives have a fitted effect of over 60% in size
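Cytotoxicity in the drug-sensitive parental line KB-3-1 was scored as loss of CellTiter-Glo luminescence following 72 h incubation with compound. Values come from curve fitting of normalized concentration-response data.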
MCF10A rereplic: DNA re-replication induction in MCF 10a cells. MCF 10A DNA re-replication, Hoechst nuclear intensity, 48 h. Potency, µM (titrated, usually from 46.1 µM), without a hit: top-dose activity, positive = re-replication, most hits filed as activators. hit rate 2.9% among 350,000. AID 624296; further: % of control where 0% means no effect; nearly all actives have a fitted effect of over 50% in size
* = called active by the depositor; i = inactive; ? = inconclusive; / = no result shown; ! = not active in a repeat. Most compounds without a hit are left out; they make up all but 8.1% or so of the library. The call rests on the fitted dose curve; in most records, active means well fitted curve in the direction sought with a large enough effect; inconclusive means small, poorly fitted or top-dose-only effect, or another doubt; inactive means no such curve, though single readings can be large; an effect the other way counts as inactive or inconclusive. Potency means the concentration at half of the fitted maximal effect.

SMILES	SW480 rerep	ELG1 DNA repair	KB-V1 cytotox	KB-3-1 cytotox	MCF10A rereplic
O=C(CCNS(=O)(=O)c1cccc2nonc12)NC1CCCCCC1	-4.8%	-4.8%	i	i	-18.9%
OCCN1CCN(Cc2ccc3ccccc3c2)CC1	-10.2%	24.3%	i	i	3.4%
CCN1/C(=C/C=C/C=C/C=C/c2sc3ccccc3[n+]2CC)Sc2ccccc21	7.9%	?	i	16.4µM*	?
CC1CCc2c(sc3nc(SCC(=O)O)n(-c4ccccc4)c(=O)c23)C1 (stereo not drawn)	-3.4%	-4.5%	i	i	18.7%
CCOC(=O)[C@@H]1[C@H]2COc3cc(OC)ccc3[C@@H]2N2C(=O)N(c3ccc(Cl)cc3)C(=O)[C@@]12C	?	?	i	i	5.0%
O=C(c1cccc(C(F)(F)F)c1)N1CCC(O)(CS(=O)(=O)Cc2ccc(Cl)cc2)CC1	0.0%	?	11.6µM*	i	7.7%
CCOc1cc(/C=N/NC(=O)c2ccncc2)cc(Cl)c1OS(C)(=O)=O	12.7%	14.6µM*	i	i	22.9%
COc1ccc(CNC(=O)c2c(O)c3cccc4c3n(c2=O)CCC4)cc1	-54.1%	16.6%	14.6µM*	i	-0.4%
O=C(NNC(=O)c1ccc(Cl)c(Cl)c1)c1cccnc1	-4.1%	0.7%	i	i	0.5%
O=C(Nc1ccccn1)c1ccc2nc(-c3ccccc3)c(-c3ccccc3)nc2c1	/	0.4%	/	/	/
Cc1nn(-c2ccccc2)c(N)c1N=Nc1cccnc1	-3.4%	?	i	i	-0.8%
Cc1nc(SCC(=O)c2cc3ccccc3oc2=O)c(C#N)c(-c2ccccc2)c1C(=O)Nc1ccccc1	7.31µM*	?	?	i	?
NC(=O)[C@H]1CC2(CC(c3cccc(NC(=O)COc4ccc(Cl)cc4)c3)=NO2)CN1C(=O)c1ccc(Cl)cc1 (stereo partly drawn)	?	?	i	i	?
CCc1nc2ccccc2n(CCOCCn2c(=O)c(CC)nc3ccccc32)c1=O	-5.4%	23.1µM*	i	i	-4.3%
COc1ccccc1OCCSc1nc(N)cc(N)n1	-1.4%	?	i	i	-1.7%
NC(=O)[C@H]1CC2(CC(c3cccc(NC(=O)COc4ccc(Cl)cc4)c3)=NO2)CN1C(=O)c1ccccc1C(=O)c1ccccc1 (stereo partly drawn)	1.6%	?	i	20.6µM*	?
CCCCCCCC[n+]1c(C)n(-c2ccccc2)c2ccc(NC(C)=O)cc21	9.3%	?	i	4.61µM*	28.4%
CCOc1ccccc1NC(=O)CN1C(=O)CC(c2ccco2)Sc2ccccc21 (stereo not drawn)	/	/	13µM*	?	/
Cc1ccc(C(=O)Nc2ncc(C)s2)o1	-10.8%	?	i	i	20.4%
Cc1ccccc1CS(=O)(=O)c1ncc(Cl)c(C(=O)Nc2ccc(F)cc2)n1	-4.3%	?	i	i	?
Cc1c(C(=O)OCC2CCCO2)[nH]c2c1C(=O)CC(c1ccco1)C2 (stereo not drawn)	2.91µM*	?	4.11µM*	3.26µM*	3.66µM*
O=C1CC(c2ccc(F)cc2)Cc2nc(NCC3CCCO3)ncc21 (stereo not drawn)	-8.9%	-4.0%	20.6µM*	i	0.7%
Cc1ccc(N=C2NC(=O)CC(C(=O)Nc3cc(C(F)(F)F)ccc3Cl)S2)cc1 (stereo not drawn)	/	/	i	i	/
Clc1ccc(OCCn2cnc3ccccc32)c(Cl)c1	-1.0%	?	16.4µM*	?	9.6%
O=C(c1sc2ccccc2c1Cl)N(Cc1ccco1)C1CCS(=O)(=O)C1 (stereo not drawn)	-3.9%	-8.2%	?	i	0.4%
SMILES	SW480 rerep	ELG1 DNA repair	KB-V1 cytotox	KB-3-1 cytotox	MCF10A rereplic
O=S(=O)(/C(=C\c1ccc(C(F)(F)F)cc1)c1nc2ccccc2[nH]1)c1ccccc1	2.31µM*	/	?	2.59µM*	?
CN1CCN(NC(=O)c2cc(-c3ccc(Cl)s3)nc3ccccc23)CC1	16.4µM*	?	i	i	14.6µM*
Cc1cccc(C)c1NC(=O)Cn1c(=O)c2cccn2c2ccccc21	-2.1%	-6.6%	i	i	-14.8%
O=C(CSC1=Nc2ccccc2C2=NC(CC(=O)NC3CCCCC3)C(=O)N12)Nc1ccc(F)cc1 (stereo not drawn)	/	/	?	i	/
O=C(NCCc1nc2ccccc2[nH]1)/C(=C/c1ccco1)NC(=O)c1ccco1	5.4%	-1.8%	?	i	0.7%
COC(=O)N/N=C/c1cc(C)n(-c2ccccc2)c1C	-75.3%	?	i	i	1.3%
CCn1c2c(c3cc(Br)ccc31)CCC/C2=N\O	-3.4%	/	?	?	12.6µM*
CN(C)c1ccc(-c2c(-c3ccc4c(c3)OCO4)noc2-c2ccsc2)cn1	?	?	10.3µM*!	?	?
CCc1nc2oc3cc(OC)ccc3c(=O)c2c(=O)n1Cc1ccco1	2.6%	-14.3%	i	i	8.3%
N#CC(=Cc1ccnc2ccccc12)c1ccccc1	/	/	?	i	/
COc1cc(/C=C/C(=O)c2ccc(C)c([N+](=O)[O-])c2)cc(OC)c1O	/	-5.2%	?	i	9.2µM*
O=C(O)c1ccc(Nc2nc(-c3ccccc3)nc3ccccc23)cc1	-1.2%	-10.7%	i	i	9.0%
CCc1ccccc1NC(=O)c1ccccc1Sc1ccc([N+](=O)[O-])cc1Cl	-3.3%	-16.6%	i	i	1.2%
Cc1ccc(NC(=O)/C=C/c2ccco2)nc1	?	?	0.103µM*	0.164µM*	?
c1ccc(-c2nc(-c3ccncc3)no2)cc1	-0.6%	/	i	i	0.3%
S=C(NCCc1ccccc1)N1CCN(Cc2ccccc2)CC1	22.4%	?	i	i	0.9%
O=C(CNc1ccc2c(c1)OCO2)N/N=C\c1cn(Cc2ccccc2)c2ccccc12	-8.8%	?	?	?	15.0%
CCN(CC)CCOC(=O)c1ccc(NC(=O)CCCN2C(=O)S/C(=C/c3ccc(OC)cc3)C2=S)cc1	22.4µM*	1.0%	i	i	?
O=C(c1ccc([N+](=O)[O-])s1)N1CCc2ccccc21	-13.2%	?	i	i	-0.1%
CCn1nc(C(=O)NCC(c2cccs2)N2CCOCC2)c2ccccc2c1=O (stereo not drawn)	1.8%	-2.1%	?	?	18.8%
CCOC(=O)/C(=C\C=C1/Sc2ccccc2N1CC)C(C)=O	0.3%	?	5.17µM*	i	7.7%
N=c1c2c(ncn1CCN1CCOCC1)Oc1ccc3ccccc3c1C2c1ccccc1 (stereo not drawn)	-10.7%	-8.0%	i	i	-0.3%
